Read-outs that look alike come from different tables or passages of the source.

Parameters in all cases: species or system human, MV4-11 + K-562 + COLO205 + SK-N-BE2 + OVCAR-8
One experiment deals with AURKB. To be noted: read-out: apparent Kd, compound concentrations: 100 nM and 1000 nM (sheet 'Samples'), n = 1.
The test system of the next experiment is DCTPP1. As to conditions: read-out: apparent Kd; compound concentrations: 100 nM and 1000 nM (sheet 'Samples'), CATDS: 8.7325060780524003E-2; n = 1.
For a further experiment, the system named is DDR2. As to conditions: read-out: apparent Kd; compound concentrations: 100 nM and 1000 nM (sheet 'Samples'), CATDS: 8.3380311484054601E-2; n = 1.
The next experiment deals with FLT3. As to conditions: read-out: apparent Kd; compound concentrations: 100 nM and 1000 nM (sheet 'Samples'), CATDS: 0.108927417624357; n = 1.
In the next experiment the test system is FLT4. To be noted: read-out: apparent Kd; compound concentrations: 100 nM and 1000 nM (sheet 'Samples'), CATDS: 9.3314690514963106E-2; n = 1.
The next experiment relates to PDGFRB. To be noted: read-out: apparent Kd; compound concentrations: 100 nM and 1000 nM (sheet 'Samples'), CATDS: 0.111791794909036; n = 1.
For a further experiment, the system named is PI4KB. To be noted: read-out: apparent Kd; compound concentrations: 100 nM and 1000 nM (sheet 'Samples'), CATDS: 0.119169210644034; n = 1.
Another experiment deals with PIK3CD. As to conditions: read-out: apparent Kd; compound concentrations: 100 nM and 1000 nM (sheet 'Samples'), CATDS: 0.38237858605116598; n = 1.
The subject of the next experiment is TAOK1. To be noted: read-out: apparent Kd; compound concentrations: 100 nM and 1000 nM (sheet 'Samples'), CATDS: 9.5219877084068302E-2; n = 1.
The next experiment relates to AURKA. To be noted: read-out: apparent Kd; compound concentrations: 100 nM and 1000 nM (sheet 'Samples'), CATDS: 0.171682106860061; n = 1.
For a further experiment, the system named is CDC42. To be noted: read-out: apparent Kd; compound concentrations: 100 nM and 1000 nM (sheet 'Samples'), CATDS: 0.132933221213999; n = 1.
For another experiment, the system named is GSK3A. To be noted: read-out: apparent Kd; compound concentrations: 100 nM and 1000 nM (sheet 'Samples'), CATDS: 0.398799931633807; n = 1.
A further experiment relates to GSK3B. To be noted: read-out: apparent Kd; compound concentrations: 100 nM and 1000 nM (sheet 'Samples'), CATDS: 0.29957385679939402; n = 1.

As for `Cn1ccc2ncnc(Oc3ccc(NC(=O)Nc4ccccc4)cc3)c21` [TPKI-69], the potency estimated from few doses in the experiment with AURKB (CATDS: 0.138800296841457) is 695 nM; with DCTPP1, 2030 nM; in the experiment on DDR2, 2350 nM; with FLT3 it was 1150 nM; in the experiment with FLT4, 1680 nM; with PDGFRB it was 1080 nM. The potency estimated from few doses in the experiment with PI4KB was 943 nM; with PIK3CD, 142 nM; in the experiment on TAOK1, 1600 nM.

With `Cc1[nH]nc2c1N=C(c1ccccc1F)c1cc(C#N)ccc1N2` [RO0275062-000], the potency estimated from few doses is 496 nM in the experiment on AURKA; 492 nM in the experiment on AURKB (CATDS: 0.172202722003443); 1240 nM in the experiment on CDC42; 88.7 nM in the experiment on GSK3A; 143 nM with GSK3B.

Source of the values: PMC11062922 (Nature Chemical Biology, 2023).
